Laboratory results reported in PubChem BioAssay (NCI).
Compounds without any hit were thinned out: in the full panel of roughly 79,000, 15% have a hit. Rule as the data show it: active = growth inhibition above about 70%; inactive = the rest.

How the values were obtained:
[1] = NCI Yeast Anticancer Drug Screen. Data for the rad50 strain (AID 155);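 also: 0% = growth of vehicle-only cultures of the same strain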; conditions: S. cerevisiae rad50 strain growth inhibition; at 50.0 µM; active compounds read high
Outline: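 A DNA repair-deficient yeast mutant serves as the test organism; compound-induced growth inhibition is calculated against vehicle-treated cells.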

[2] = NCI Yeast Anticancer Drug Screen. Data for the mec2-1 strain (AID 157); conditions: S. cerevisiae mec2-1 strain, at 50.0 µM, active compounds read high
Outline: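 Growth inhibition is read against vehicle-treated controls after compound exposure of the mec2-1 yeast strain, which is defective in DNA damage repair or cell cycle control.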

[3] = NCI Yeast Anticancer Drug Screen. Data for the sgs1 mgt1 strain (AID 161);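 also: 0% = growth of cultures given vehicle only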; conditions: S. cerevisiae sgs1 mgt1 strain, at 50.0 µM, active compounds read high
Outline: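 Growth of a repair-deficient yeast mutant was monitored after compound treatment and expressed as inhibition relative to vehicle-treated cultures.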

[4] = NCI Yeast Anticancer Drug Screen. Data for the cln2 rad14 strain (AID 165);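 also: 0% = growth equal to vehicle treated cultures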; conditions: S. cerevisiae cln2 rad14 strain, at 50.0 µM, active compounds read high
Outline: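 Growth inhibition, relative to vehicle-treated controls, is the read-out. The test organism is a yeast strain with defined genetic alterations, cln2 rad14.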

[5] = NCI Yeast Anticancer Drug Screen. Data for the bub3 strain (AID 167); conditions: S. cerevisiae bub3 mutant strain, at 50.0 µM, active compounds read high
Outline: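 Inhibition values come from growth of compound-treated mutant yeast normalised to vehicle-treated controls.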

[6] = NCI Yeast Anticancer Drug Screen. Data for the mlh1 rad18 strain (AID 175); conditions: S. cerevisiae mlh1 rad18 strain growth inhibition; at 50.0 µM; active compounds read high
Outline: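 Cells of a genetically altered yeast strain, deficient in DNA damage repair, were treated with compound. Their growth was then compared with that of vehicle-treated cultures to give inhibition.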

Measured: growth inhibition

O=C(OC1CCC(c2ccccc2)C1)c1cc([N+](=O)[O-])cc([N+](=O)[O-])c1 (stereo not given)
inactive: [1] 35% | [2] 25.9% | [3] 29.4% | [4] -4.3% | [5] 44.3% | [6] 58.1%

CC(C)=C1CC(=O)NC1=O
inactive: [1] -10.8% | [2] 17.1% | [3] -3.2% | [4] 6.35% | [5] -6.05% | [6] 0.55%

NC(=O)N/N=C/c1cccc([N+](=O)[O-])c1
inactive: [1] -7% | [2] 27.8% | [3] -5.9% | [4] -32.5% | [5] 25.6% | [6] 0%

COC(=O)Nc1nc2ccccc2n1-c1ccccc1
inactive: [1] 18.9% | [2] 2.85% | [3] 10.6% | [4] 14.2% | [5] 16.4% | [6] 17.5%

CCOC(=O)CC1CC2c3cc(OC)c(OC)cc3CCN2CC1CC (stereo not given)
inactive: [1] 3.1% | [2] 12.8% | [3] -6.7% | [4] -5.25% | [5] 1.95% | [6] 13.8%

Cc1cc(C)[n+](C)c(/C=C\c2ccc(Cl)cc2)n1
inactive: [1] 7.3% | [2] -6.95% | [3] 10.8% | [4] 3% | [5] -4.45% | [6] 12.9%

O=C(O)CCCCCCCCC(=O)c1cc(O)ccc1O
inactive: [1] -5.3% | [2] 42.1% | [3] 35.7% | [4] -7.25% | [5] 20.4% | [6] 7.9%

C/C(CC(C)(C)C)=N/NS(=O)(=O)c1ccc(C)cc1
inactive: [1] 7.7% | [2] -1.6% | [3] 9.8% | [4] 1.75% | [5] 5.45% | [6] 12.7%

C=CCCCCCCCCCCCCCCCCC
inactive: [1] -25.9% | [2] -24.1% | [3] -13.3% | [4] 10.4% | [5] -16.1% | [6] -28%

COc1ccccc1CCCO
inactive: [1] -1.8% | [2] 1.2% | [3] 1.55% | [4] 11.2% | [5] 10.1% | [6] -3.1%

C=C(C)c1ccc(F)cc1
inactive: [1] 3.9% | [2] -7.5% | [3] -1.65% | [4] 4.2% | [5] -2.05% | [6] 0.55%

CCN(CC)CCCNc1nc2ccccc2c2[nH]c3ccc(OC)cc3c12
inactive: [1] -37.4% | [2] -26.2% | [3] -41.9% | [4] -36.8% | [5] -40% | [6] -28.2%

Cc1cnc(C)c(C(O)c2ccccc2)n1 (stereo not given)
inactive: [1] -5.9% | [2] -10.3% | [3] -3.7% | [4] -17.9% | [5] -9.3% | [6] -3.65%

N#CC(/C(=N\NC(N)=S)C(=O)NC1C2CC3CC(C2)CC1C3)c1ccc(Cl)cc1 (stereo not given)
inactive: [1] 29.2% | [2] 10.2% | [3] 19.8% | [4] 10.1% | [5] 15.4% | [6] 25.4%

OC1C(O)C2OC(c3ccccc3)OC2C2OC(c3ccccc3)OC12 (stereo not given)
inactive: [1] 7.1% | [2] -4.85% | [3] 0.95% | [4] 0.1% | [5] -15.4% | [6] -2.35%

CC(C)C(NC(=O)C(Cc1ccccc1)NC(=O)[C@H]1CCC[C@H]1NC(=O)C(Cc1ccc(OC(C)(C)C)cc1)NC(=O)OC(C)(C)C)C(N)=O (stereo not given in full)
inactive: [1] -11.2% | [2] -6.7% | [3] -15.8% | [4] 18.7% | [5] -7.65% | [6] -0.2%

COC1CC(OC2C(C)OC(OC3C(C)OC(OC4C(C)OC(O[C@H]5CC[C@@]6(C)C(=CC[C@]7(O)[C@@H]6C[C@@H](OC(=O)/C=C/c6ccccc6)[C@@]6(C)[C@]7(O)CC[C@@]6(O)C(C)=O)C5)CC4OC)CC3OC)CC2OC)OC(C)C1O (stereo not given in full)
inactive: [1] 31% | [2] 19.2% | [3] 5.35% | [4] 25.9% | [5] 7.15% | [6] -27.6%

Cc1ccccc1/C=N\NC(=O)CCCC(=O)N/N=C/c1ccccc1C
inactive: [1] -8.9% | [2] 2.5% | [3] -25.5% | [4] 8.7% | [5] 24.4% | [6] -9.4%

CO/C(=N\N=C\c1ccccc1F)c1ccncc1
inactive: [1] -25.9% | [2] -64.8% | [3] -70.8% | [4] 1.7% | [5] -28.6% | [6] -60.6%

COC(=O)C(C)Oc1ccc(O)cc1 (stereo not given)
inactive: [1] 21.7% | [2] -3% | [3] 5% | [4] 7.7% | [5] 19.7% | [6] 10.4%

Cc1ccc(NC(=O)CC2C(=O)Nc3ccccc3S2(=O)=O)c(C)c1 (stereo not given)
inactive: [1] -24.6% | [2] -24.8% | [3] -6.8% | [4] 20.6% | [5] -2.85% | [6] -10.6%

CSc1ccc(NC(=O)c2ccc(C(=O)Nc3ccc(SC)cc3)cc2)cc1
inactive: [1] -17.5% | [2] -10.7% | [3] -12.6% | [4] -14.9% | [5] -1.95% | [6] -26.7%

S=C(/C=C1\SC(=Nc2ccccc2)C(=Nc2ccccc2)N1c1ccccc1)Nc1ccccc1
inactive: [1] 1.25% | [2] -9% | [3] -9.6% | [4] -4.1% | [5] 10.3% | [6] 1.35%

O=C(O)CCCc1ccc(O)cc1
inactive: [1] 7.1% | [2] 11.7% | [3] 8.4% | [4] 10.7% | [5] -1.15% | [6] 20.3%

CSc1ncc(CO)c(Nc2ccc(F)cc2)n1
inactive: [1] -12.7% | [2] 8.7% | [3] -16.4% | [4] -20% | [5] -14.9% | [6] -23.4%

COc1ccc2c(c1)CCN1CCc3ccccc3CC21 (stereo not given)
inactive: [1] 30.6% | [2] 43.4% | [3] 58.5% | [4] 45.9% | [5] 53.4% | [6] 42.6%

OCCNc1nc(NCCO)c2cn[nH]c2n1
inactive: [1] 0.5% | [2] 0.45% | [3] -1.15% | [4] -12.7% | [5] 5.75% | [6] 0.55%

O=C1C2=C(c3ccccc31)C(c1ccc(Cl)cc1)NC(=S)N2 (stereo not given)
inactive: [1] 52.6% | [2] 26.5% | [3] 57.8% | [4] 35.2% | [5] 44.4% | [6] 60.1%

C[N+](C)(C)C(Cc1ccccc1)Cc1ccccc1
inactive: [1] -27% | [2] 9.95% | [3] -29.9% | [4] -47.1% | [5] -0.7% | [6] 5.65%

C=CCSc1nc2ccc(N3C(=O)CCC3=O)cc2s1
inactive: [1] 15.4% | [2] -11.7% | [3] -10.6% | [4] 10.2% | [5] 6.05% | [6] 4%

Nc1cccc(S(=O)(=O)O)c1
inactive: [1] -27.1% | [2] -10.8% | [3] -36.2% | [4] -37.1% | [5] -13.8% | [6] -5.2%

COc1ccc(N2C(=O)C(=O)C3(CCCCC3)C2=O)c2ccccc12
inactive: [1] -6.15% | [2] -25.7% | [3] -16% | [4] 10.8% | [5] 1.05% | [6] 0.3%

CCOC(=O)C1=C(C)N(NC(N)=O)C2(N)N(NC(N)=O)C(C)=C(C(=O)OCC)C12C#N (stereo not given)
inactive: [1] -6.95% | [2] 21.9% | [3] 17.6% | [4] 4.3% | [5] 10.6% | [6] -12.1%

CCOc1ccccc1/C=C1\CCc2ccccc2C1=O
inactive: [1] 21.6% | [2] 34.8% | [3] 42.7% | [4] 0.4% | [5] 49.9% | [6] 23%

COc1ccc(C2SC(N)=Nc3c2c(C)nn3C(=O)c2ccccc2O)cc1 (stereo not given)
inactive: [1] 15.9% | [2] 10.1% | [3] 40.5% | [4] 5.85% | [5] 49.1% | [6] 29.4%

COCCN1CCC(CO)C1 (stereo not given)
inactive: [1] 4.85% | [2] 11.5% | [3] 20.1% | [4] 2.05% | [5] 11.9% | [6] 10.5%

NC(=S)c1ccc[n+]([O-])c1
inactive: [1] 15.6% | [2] 10.1% | [3] 20.2% | [4] -13.7% | [5] 6.9% | [6] 6.85%

Nc1cc(N)nc(S(=O)O)n1
inactive: [1] 18.9% | [2] 2.85% | [3] 16.1% | [4] 10.7% | [5] 19.8% | [6] 35.9%

CCC(=O)NCCCCC1CCCC[N+]1(C)C (stereo not given)
inactive: [1] -0.65% | [2] -11.9% | [3] 7.45% | [4] -14.4% | [5] -2% | [6] -15.8%

CC(C)(C)/C(=N\[N+](C)(C)C)c1ccccc1
inactive: [1] 7.85% | [2] 6.4% | [3] 0.4% | [4] -1.3% | [5] 6.8% | [6] 10.6%
